According to PubChem BioAssay (NCATS):
Inconclusive results are not listed. The source made the active and inactive calls. The call rests on the fitted dose curve.

These compounds were tested against Retinoic acid receptor RXR-alpha (Homo sapiens) (UniProt P19793) (assay: qHTS assay for small molecule agonists of retinoid X receptor alpha signaling (AID 588544)). Settings: HEK293T RXRa-UAS-bla, beta-lactamase reporter, 18 h; series mostly up to 76.7 µM.
Description: NIH Chemical Genomics Center [NCGC] U.S. Environmental Protection Agency [EPA] National Institutes of Environmental Health Sciences [NIEHS] National Toxicology Program [NTP] NCGC Assay Overview The Retinoid X receptor (RXR), a nuclear hormone receptor is expressed in liver, spleen, placenta, epidermis, central nervous system. These receptors are able to form homo and heterodimers with other nuclear receptors and due to this heterodimerizing ability, RXR functions as master regulators producing diverse physiological effects. Three subtypes of RXR exist; alpha, beta and gamma. Retinoid X receptor alpha (RXR-alpha) has potential roles in metabolic signaling pathways, skin alopecia, dermal cysts, cardiac development, insulin sensitization etc. Therefore screening environmental chemicals on RXR-alpha signaling can be used for the studies focused on such therapeutic applications.
NCGC Assay Protocol Summary Using a beta-lactamase reporter-gene under control of Retinoid X receptor--alpha (RXR-alpha) response element, a cell-based assay [GeneBLAzer (RXR-alpha -UAS-bla assay developed by Invitrogen] was used to measure RXR-alpha ligands signaling. GeneBLAzer RXR-alpha -UAS-bla HEK293T cells were used with assay medium containing 2% charcoal-stripped FBS. The assay was performed in clear bottom black Greiner 1536-well plates. 9-cis-retinoic acid was used in the screen as the positive control. Library compounds were measured for their ability to stimulate the reporter gene activity. Compounds were screened in a titration series in 1536-well format. The fluorescence intensity (405 nm excitation, 460/530 nm emission) was measured using an EnVision plate reader. Data was normalized relative to 9-cis-retinoic acid control (500 nM, 100%), and DMSO only wells (basal, 0%). Concentration-response titration points for each compound were fitted to the Hill equation yielding concentrations of half-maximal stimulation (EC50) and maximal response (efficacy) values. qHTS protocol for RXR-alpha beta-lactamase assay in agonist mode [Step] [Parameter] [Value] [Description] 1. Reagent; 6 uL; 2500 cells/well 2. Incubation; 37 C for 4 hrs 3. Compounds; 23 nL; 0.59 nM to 92 uM 4. Controls (9-cis-retinoic acid); 23 nL, - One column with dose response, start 38 uM, 1:3 dilutions in duplicates - Final concentrations of 500 nM and 50 nM in two columns 5. Incubation; 37 C for 18 hrs 6. Detection reagent; 1 uL of CCF4-dye 7. Incubation; RT for 2 hrs 8. Detection; Fluorescence; Envision plate reader

Chain of Retinoic acid receptor RXR-alpha (Homo sapiens) (P19793 whole entry, looked up): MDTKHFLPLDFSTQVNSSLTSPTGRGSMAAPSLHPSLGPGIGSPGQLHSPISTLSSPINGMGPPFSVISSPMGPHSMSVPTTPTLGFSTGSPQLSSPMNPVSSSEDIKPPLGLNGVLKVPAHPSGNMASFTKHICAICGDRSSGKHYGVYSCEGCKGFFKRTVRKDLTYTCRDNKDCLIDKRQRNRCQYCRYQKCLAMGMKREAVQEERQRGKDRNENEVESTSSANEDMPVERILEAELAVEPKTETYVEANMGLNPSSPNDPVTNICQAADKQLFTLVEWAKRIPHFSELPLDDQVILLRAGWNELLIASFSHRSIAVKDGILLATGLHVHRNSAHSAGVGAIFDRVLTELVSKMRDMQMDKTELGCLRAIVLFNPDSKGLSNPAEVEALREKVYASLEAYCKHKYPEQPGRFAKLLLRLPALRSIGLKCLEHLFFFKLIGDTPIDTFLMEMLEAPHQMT

Structure (SMILES)	outcome
C[C@]12C=CC(=O)C=C1CC[C@H]1[C@@H]3C[C@@H](O)[C@](O)(C(=O)CO)[C@@]3(C)C[C@H](O)[C@@]12F	inactive
NC(=O)N1c2ccccc2C=Cc2ccccc21	inactive
O=C(O)CCCCCCCC(=O)O	inactive
CC(=O)Nc1nnc(S(N)(=O)=O)s1	inactive
CC(C)(Oc1ccc(CCNC(=O)c2ccc(Cl)cc2)cc1)C(=O)O	inactive
CC(=O)[C@@]1(O)CC[C@H]2[C@@H]3CCC4=CC(=O)CC[C@]4(C)[C@H]3CC[C@@]21C	inactive
NC(=Nc1ccccc1)Nc1ccccc1	inactive
CN=C(NC#N)NCCSCc1nc[nH]c1C	inactive
COc1ccc(CN(CCN(C)C)c2ccccn2)cc1	inactive
Cc1ccc(S(=O)(=O)NC(=O)NN2CCCCCC2)cc1	inactive
CCCCNC(=O)NS(=O)(=O)c1ccc(C)cc1	inactive
C[C@]12CCC(=O)C=C1CC[C@@H]1[C@@H]2C(=O)C[C@@]2(C)[C@H]1CC[C@]2(O)C(=O)CO	inactive
COc1cc(Cc2cnc(N)nc2N)cc(OC)c1OC	inactive
CCCCOCCOCCOCc1cc2c(cc1CCC)OCO2	inactive
Nc1ncn([C@@H]2O[C@H](CO)[C@@H](O)[C@H]2O)c(=O)n1	inactive
O=c1[nH]c(=O)n([C@H]2C[C@H](O)[C@@H](CO)O2)cc1Br	inactive
